Hit rate of the full screen: of about 5,500 compounds, about 2,000 (36%) were called active. Roughly 18% stayed inconclusive and do not appear here. No stated cut-off is given here; in the data, active means normalized growth mostly below about 0.91 (no sharp cut-off); inconclusive means no clear call, values can overlap the other calls; inactive means mostly above about 0.92. The list shows a part of the results.
Test: chemical genetic growth profiling, strain panel (AID 1159580);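 further: tested at 20 µM; growth read once vehicle control cultures reached saturation at 30 °C; 1 = growth at the plate median or of vehicle wells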
Conditions: growth OD

Measured: normalized growth

CC1=C(/C=C/C(C)=C/C=C/C(C)=C/C=C/C=C(C)/C=C/C=C(C)/C=C/C23OC2(C)CC(O)CC3(C)C)C(C)(C)CC(O)C1 (configuration not stated)
inactive: S. cerevisiae deletion strains, locus YBR021W, strain FUR4, stronger effect = lower value 1 | S. cerevisiae deletion strains, locus YBR229C, strain ROT2, stronger effect = lower value 1.01 | S. cerevisiae deletion strains, locus YCL029C, strain bik1, stronger effect = lower value 1.02 | S. cerevisiae deletion strains, locus YDL035C, strain GPR1, stronger effect = lower value 1.01 | S. cerevisiae deletion strains, locus YDL074C, strain BRE1, stronger effect = lower value 1.03 | S. cerevisiae deletion strains, locus YDL101C, strain DUN1, stronger effect = lower value 1.01 | S. cerevisiae deletion strains, locus YDL185W, strain tfp1, stronger effect = lower value 1 | S. cerevisiae deletion strains, locus YDL192W, strain arf1, stronger effect = lower value 1 | S. cerevisiae deletion strains, locus YDR101C, strain arx1, stronger effect = lower value 1.01 | S. cerevisiae deletion strains, locus YDR162C, strain NBP2, stronger effect = lower value 0.997 | S. cerevisiae deletion strains, locus YDR318W, strain mcm21, stronger effect = lower value 1.01 | S. cerevisiae deletion strains, locus YDR388W, stronger effect = lower value 1.01 | S. cerevisiae deletion strains, locus YDR502C, strain sam2, stronger effect = lower value 1.02 | S. cerevisiae deletion strains, locus YEL061C, strain CIN8, stronger effect = lower value 1.01 | S. cerevisiae deletion strains, locus YER110C, stronger effect = lower value 1.02 | S. cerevisiae deletion strains, locus YER155C, strain BEM2, stronger effect = lower value 1.01 | S. cerevisiae deletion strains, locus YER167W, strain BCK2, stronger effect = lower value 1.02 | S. cerevisiae deletion strains, locus YGL078C, strain dbp3, stronger effect = lower value 0.995 | S. cerevisiae deletion strains, locus YGL086W, strain mad1, stronger effect = lower value 1.05 | S. cerevisiae deletion strains, locus YGL248W, strain PDE1, stronger effect = lower value 1 | S. cerevisiae deletion strains, locus YGR135W, strain pre9, stronger effect = lower value 0.982 | S. cerevisiae deletion strains, locus YGR252W, strain gcn5, stronger effect = lower value 0.987 | S. cerevisiae deletion strains, locus YHR030C, strain SLT2, stronger effect = lower value 1.01 | S. cerevisiae deletion strains, locus YHR079C, strain IRE1 (second series), stronger effect = lower value 1 | S. cerevisiae deletion strains, locus YHR094C, strain hxt1, stronger effect = lower value 1.01 | S. cerevisiae deletion strains, locus YHR129C, strain ARP1, stronger effect = lower value 1.02 | S. cerevisiae deletion strains, locus YHR200W, strain rpn10, stronger effect = lower value 1.01 | S. cerevisiae deletion strains, locus YIL066C, strain RNR3, stronger effect = lower value 1.01 | S. cerevisiae deletion strains, locus YIL073C, strain SPO22, stronger effect = lower value 1.1 | S. cerevisiae deletion strains, locus YIL125W, strain kgd1, stronger effect = lower value 1.01 | S. cerevisiae deletion strains, locus YIR030C, strain dcg1, stronger effect = lower value 1.01 | S. cerevisiae deletion strains, locus YJL095W, strain BCK1, stronger effect = lower value 0.998 | S. cerevisiae deletion strains, locus YJL134W, strain LCB3, stronger effect = lower value 1.01 | S. cerevisiae deletion strains, locus YJL168C, strain set2, stronger effect = lower value 1.01 | S. cerevisiae deletion strains, locus YJL187C, strain SWE1 (second series), stronger effect = lower value 1 | S. cerevisiae deletion strains, locus YJR043C, strain POL32, stronger effect = lower value 0.999 | S. cerevisiae deletion strains, locus YKL009W, strain mrt4, stronger effect = lower value 1.03 | S. cerevisiae deletion strains, locus YKL068W, stronger effect = lower value 1 | S. cerevisiae deletion strains, locus YKL085W, strain MDH1 (second series), stronger effect = lower value 1.01 | S. cerevisiae deletion strains, locus YKL085W, strain MDH1, stronger effect = lower value 1.01 | S. cerevisiae deletion strains, locus YKL190W, strain CNB1, stronger effect = lower value 1.01 | S. cerevisiae deletion strains, locus YKR001C, strain vps1, stronger effect = lower value 1.04 | S. cerevisiae deletion strains, locus YLR039C, strain RIC1, stronger effect = lower value 1.01 | S. cerevisiae deletion strains, locus YLR058C, strain SHM2, stronger effect = lower value 1.01 | S. cerevisiae deletion strains, locus YLR102C, strain apc9, stronger effect = lower value 1.02 | S. cerevisiae deletion strains, locus YLR262C, strain YPT6, stronger effect = lower value 0.973 | S. cerevisiae deletion strains, locus YLR268W, strain sec22, stronger effect = lower value 1.02 | S. cerevisiae deletion strains, locus YLR330W, strain CHS5, stronger effect = lower value 1.02 | S. cerevisiae deletion strains, locus YLR342W, strain FKS1 (second series), stronger effect = lower value 1.06 | S. cerevisiae deletion strains, locus YLR371W, strain rom2, stronger effect = lower value 1.01 | S. cerevisiae deletion strains, locus YLR418C, strain cdc73, stronger effect = lower value 1 | S. cerevisiae deletion strains, locus YML016C, strain PPZ1, stronger effect = lower value 1.01 | S. cerevisiae deletion strains, locus YML032C, strain rad52, stronger effect = lower value 1 | S. cerevisiae deletion strains, locus YML124C, strain tub3, stronger effect = lower value 1 | S. cerevisiae deletion strains, locus YMR078C, strain ctf18, stronger effect = lower value 1.02 | S. cerevisiae deletion strains, locus YMR223W, strain ubp8, stronger effect = lower value 1.01 | S. cerevisiae deletion strains, locus YMR263W, strain SAP30, stronger effect = lower value 1.01 | S. cerevisiae deletion strains, locus YMR307W, strain GAS1, stronger effect = lower value 1.02 | S. cerevisiae deletion strains, locus YNL067W, strain RPL9B, stronger effect = lower value 1 | S. cerevisiae deletion strains, locus YNL153C, strain GIM3, stronger effect = lower value 0.994 | S. cerevisiae deletion strains, locus YNL233W, strain BNI4, stronger effect = lower value 1.02 | S. cerevisiae deletion strains, locus YNL250W, strain rad50, stronger effect = lower value 1.01 | S. cerevisiae deletion strains, locus YNL271C, strain bni1, stronger effect = lower value 1 | S. cerevisiae deletion strains, locus YNL298W, strain CLA4, stronger effect = lower value 0.991 | S. cerevisiae deletion strains, locus YNL307C, strain MCK1, stronger effect = lower value 1.01 | S. cerevisiae deletion strains, locus YNL322C, strain KRE1, stronger effect = lower value 1.01 | S. cerevisiae deletion strains, locus YNR052C, strain pop2, stronger effect = lower value 1 | S. cerevisiae deletion strains, locus YOL006C, strain TOP1, stronger effect = lower value 1.11 | S. cerevisiae deletion strains, locus YOL012C, strain htz1 0.925 | S. cerevisiae deletion strains, locus YOL147C, strain pex11, stronger effect = lower value 1.01 | S. cerevisiae deletion strains, locus YOR061W, strain CKA2, stronger effect = lower value 1.02 | S. cerevisiae deletion strains, locus YOR069W, strain VPS5, stronger effect = lower value 1.02 | S. cerevisiae deletion strains, locus YOR136W, strain idh2, stronger effect = lower value 1 | S. cerevisiae deletion strains, locus YOR144C, strain elg1, stronger effect = lower value 0.998 | S. cerevisiae deletion strains, locus YOR184W, strain ser1, stronger effect = lower value 1.03 | S. cerevisiae deletion strains, locus YOR316C, strain cot1, stronger effect = lower value 1.03 | S. cerevisiae deletion strains, locus YPR119W, strain clb2, stronger effect = lower value 0.994 | S. cerevisiae deletion strains, locus YPR141C, strain kar3, stronger effect = lower value 1.01 | S. cerevisiae deletion strains, locus YPR163C, strain tif3, stronger effect = lower value 1.01 | S. cerevisiae deletion strains, locus YPR167C, strain met16, stronger effect = lower value 1.01 | S. cerevisiae deletion strains, strain wtn01, stronger effect = lower value 1.02 | S. cerevisiae strains, strain wild type, stronger effect = lower value 1.01
